Compound activity: PubChem BioAssay, several laboratories
Exocytosis inh – LAMP-1 surface exposure blockers, TALL-104 cells – cell-based, flow cytometry, MLPCN library, primary screen; TALL-104 LAMP-1 surface exposure; cells stimulated with thapsigargin and PMA; inhibition, % at 10 µM; 360,000 compounds, 0.66% hits; AID 651702, 2012;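 active = inhibition above about 55%, limit read from the data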
SKKanGAS inh – S. pyogenes SKKanGAS growth inhibitors in kanamycin, primary screen, streptokinase expression inhibitor project, SKKanGAS strain, BacTiter-Glo luminescence; 300,000 compounds, 1.3% hits; 6 h; inhibition, % at 7.5 µM;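 active = mean replicate score, as percent of positive control median, at least 50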;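 note: strain carries kanamycin resistance gene driven by streptokinase promoter and grows in 40 µg/ml kanamycin; loss of luminescence reflects streptokinase promoter inhibition or plain growth inhibition; 0% = median of DMSO wells and 100% = positive control at its reference dose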
IDE act – human IDE activators in live cells, primary screen, fluorescence polarization, HEK cells, FAbeta-B substrate; Insulin-degrading enzyme (Homo sapiens), P14735; FAbeta-B cleavage; 0% vehicle, 100% cell-free pure enzyme wells; activation, % at 5.96 µM; 340,000 compounds, 0.073% hits; AID 493087, 2011;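 active = activation above the mean of all tested compounds plus 3 SD, set per screening campaign, cut at about 17% in these data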
IDE cell inh – human IDE inhibitors in live cells, primary screen, fluorescence polarization, HEK cells, FAbetaB substrate; Insulin-degrading enzyme (Homo sapiens), P14735; FAbetaB cleavage; 320,000 compounds, 0.41% hits; inhibition, % at 5.59 µM;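 active = percent inhibition above the average of all tested compounds plus 3 SD, set per screening campaign, cut at about 16% in these data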;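 note: IDE supplied by intact live HEK cells; FP after avidin binding of uncleaved biotin substrate so inhibition keeps polarization high; 0% = DMSO wells and 100% = 60 µM reference IDE inhibitor Ii1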
PP1 counter – PP1-alpha phosphatase inhibitors, primary screen, counter-screen for PP5 inhibitor project, biochemical, fluorescence, OMFP substrate, single point | Serine/threonine-protein phosphatase PP1-alpha catalytic subunit (Homo sapiens), P62136 | purified PP1alpha | inhibition, % at 6.7 µM | 320,000 compounds, 0.9% hits;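 active = inhibition above the mean inhibition of all tested compounds plus 3 SD, computed separately for each screening campaign, cut at about 15% in these data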
PP5 inh – PP5 phosphatase inhibitors, primary screen, biochemical, fluorescence; Serine/threonine-protein phosphatase 5 (Homo sapiens), P53041; purified PP5c, OMFP substrate fluorescence; inhibition, % at 6.7 µM; 320,000 compounds, 0.18% hits; AID 1987, 2009;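 active = inhibition above the campaign's mean inhibition across all tested compounds plus 3 SD, cut at about 9.5% in these data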;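 note: 0% = DMSO only and 100% = 100 µM cantharidin control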
Numbers without * were called inactive; u = inconclusive; x = no result shown; ! = not active in a repeat. Sampled rows, rich in hits. Any-hit rate of the full collection: about 2.8%.

SMILES	Exocytosis inh	SKKanGAS inh	IDE act	IDE cell inh	PP1 counter	PP5 inh
Cc1cccc2c1NC(=O)C2(O)N1CCCC(C)C1 (centres undefined)	-0.7	3.4	4.2	5.3	2.5	0.5
Cc1ccc(S(=O)(=O)N(CC(=O)c2ccccc2)C(=O)N2CCN(C)CC2)cc1	1.1	-5.1	-4.3	x	x	x
N#Cc1ccc(N=c2ssnc2Cl)cc1	99.3*!	-3.6	-4.2	0.7	-2.7	-1.5
COc1cccc2c1NC(C(=O)O)C1CC=CC21 (centres undefined)	-2.9	0.3	1.4	4.1	37.4*	3.8
COc1cc(CNCc2ccccn2)ccc1OCc1c(Cl)cccc1Cl	6.3	-8.9	-4.8	2.6	0.7	0.1
Cc1ccc(OCCOC(=O)c2c(-c3ccccc3)noc2C)cc1	73.1*	18.0	-3.8	0.5	-0.5	2.1
C[C@H](CO)N1C[C@H](C)[C@@H](CN(C)Cc2ccc(Oc3ccccc3)cc2)Oc2c(NS(=O)(=O)c3cn(C)cn3)cccc2C1=O	-14.8	x	-0.6	11.7	x	x
COC1=CC(=O)C(C2CC(=O)c3c(O)cc(O)cc3O2)=CC1=O (centres undefined)	67.1*	x	-13.0	x	x	x
Cc1ccc(/C=C/C(=O)NCCc2cccc(Cl)c2)o1	64.0*	-2.8	-6.2	4.1	1.5	-0.5
COc1ccc(NC(=O)CSc2sc3c(O)cc(=O)[nH]c3c2C#N)c(OC)c1	-4.4	33.0	0.0	-0.9	13.4	1.4
CC(=O)Oc1oc(-c2ccccc2)nc1C=Nc1ccc(N(C)C)cc1	93.6*	0.4	0.2	-9.5	-3.9	0.6
O=C(CN1c2ccccc2Sc2ccccc21)NNC(=O)Nc1ccc(Cl)c(Cl)c1	15.3	57.5*	6.6	-4.2	3.5	1.4
CSc1ccc(/C=C/c2ccc3cccc(O)c3n2)cc1	-0.2	100.5*	-3.8	1.5	12.7	2.3
CN(C)CCCNc1cc(C(C)(C)C)nc2c(-c3ccc(Cl)cc3)cnn12	65.4*	74.5*	8.5	3.4	5.3	5.5
Cc1c(Cl)cccc1NC(=O)CSc1nncn1-c1ccccn1	11.9	-0.4	6.5	-0.6	2.0	1.6
Nc1c(-c2ccccc2)c(CSc2nc3ccccc3[nH]2)nn1-c1cccc(Cl)c1	55.2	103.0*	-1.2	4.7	3.1	-0.2
Cc1nn(CC(=O)NCCCN2CCCC2=O)c(C)c1[N+](=O)[O-]	-6.2	x	x	-0.5	x	x
NC(=O)c1cc[n+](CC2=C(C(=O)O)N3C(=O)[C@@H](NC(=O)C(c4ccccc4)S(=O)(=O)[O-])[C@H]3SC2)cc1 (some centres undefined)	-3.4	-8.1	-3.2	-1.8	4.8	-0.1
FC(F)(F)c1ccc(C2[C@H]3CN(Cc4ccc(-c5ccccc5)cc4)[C@H](c4ccccc4)C34CC2(c2cccnc2)C4)cc1 (some centres undefined)	x	7.7	x	-3.0	3.2	0.8
CS(=O)(=O)N1CCN(C(=O)c2ccc(Cl)s2)CC1	3.8	0.0	-0.5	3.1	-2.7	-0.6
Cc1ccc(NC(=S)Nc2cccc3cnccc23)cc1C	55.8*	-31.9	-6.0	2.9	0.6	1.9
Cc1nn(Cc2ccc(F)cc2)c(C)c1NC(=O)c1cc(-c2ccc3c(c2)OCO3)on1	-1.7	7.8	3.5	-1.5	-1.7	-0.8
Cc1ccc(NC(=O)CCCCCC2NC(=O)NC2C)cc1 (centres undefined)	-0.9	-1.1	-13.0	5.4	-4.2	0.6
CC(C)Cc1ccc(C(C)NC(=O)c2ccc(=O)[nH]c2)cc1 (centres undefined)	0.2	-3.2	4.8	-1.2	-3.7	0.1
Cc1ccsc1C(=O)N(CC(C)C)c1c(N)n(Cc2ccccc2)c(=O)[nH]c1=O	-0.6	-12.3	3.1	-2.2	-2.7	3.6
SMILES	Exocytosis inh	SKKanGAS inh	IDE act	IDE cell inh	PP1 counter	PP5 inh
COCc1cc(C)nc(SCc2ccc(Br)cc2)c1C#N	1.3	31.7	2.3	2.6	1.1	-2.3
Nc1cc(N)nc(SCCOc2ccccc2)n1	11.3	-0.3	23.3*	-1.1	0.1	0.8
CCCCN1C(=O)C(CC(=O)NCCCCc2ccccc2)CC(C(=O)N(C)C)=C1C (centres undefined)	-1.1	x	x	x	x	x
CCOCCCN(C(=O)CCC(=O)Nc1cc(C)on1)C(C(=O)NC(C)(C)C)c1ccccc1Cl (centres undefined)	1.8	-1.6	2.9	2.5	1.9	2.2
Fc1ccc(C(CCNCc2ccccn2)c2ccc(Cl)cc2)cc1 (centres undefined)	42.0	64.4*	-2.9	1.7	7.0	1.1
C[C@@H]1CC=C[C@H]2[C@H]1C(=O)N(Cc1ccccc1)[C@H]2c1ccc2ccccc2c1Br	-5.4	57.2*	-1.1	x	x	x
COc1ccc2nc(NC(=O)Nc3ccccc3)sc2c1	-1.5	-15.7	-3.2	3.5	2.0	3.4
Cc1ccc(C(=O)C2=C(O)C(=O)N(Cc3cccnc3)C2c2ccc(Cl)c(Cl)c2)o1 (centres undefined)	0.8	18.9	6.9	4.9	29.7*	0.6
O=C1CC(=C2c3ccccc3-c3ccccc32)C(=O)N1CCN1CCN(c2cccc(Cl)c2)CC1	-2.2	0.1	-1.3	1.6	16.2*	3.5
Cc1ccc(OCCCOc2cccc3cccnc23)cc1C	-0.6	36.9	-4.7	3.6	-0.5	2.3
COc1cc(C2C(C(=O)c3cc4ccccc4o3)=C(O)C(=O)N2c2cc(C)on2)cc(OC)c1OC (centres undefined)	1.0	6.8	-3.0	9.7	17.2*	2.2
O=C(O)c1[nH]c2ccccc2c1C(c1cc(Br)ccc1O)c1c(C(=O)O)[nH]c2ccccc12	5.7	-13.7	1.9	-2.1	0.3	2.1
O=[N+]([O-])c1ccc(O)c(/C=N/NC(=S)Nc2ccc(Cl)cc2Cl)c1	u	116.9*	-2.0	-0.5	0.6	-0.9
Cc1ccc(OCCn2c(NC(=O)c3ccco3)nc3ccccc32)cc1	11.5	65.7*	1.9	1.2	-1.2	0.0
Cc1ccc(S(=O)(=O)NC(=O)c2ccc(-c3ccc(-c4ccccc4)cc3)o2)c(C)c1	x	25.4	x	1.8	15.6*	2.7
CC(=O)Nc1ccc(NC(=O)COc2cc(O)c3c(c2)OC(C)(C)CC3=O)cc1	-1.5	2.4	-2.0	0.4	-6.4	4.6
CCOC(=O)C1=CN(C(C)C)CCC1=O	-1.7	x	5.1	x	x	x
O=C(COC(=O)C12CC3CC(CC(C3)C1)C2)NNC(=O)c1ccccc1	1.3	x	-3.0	1.1	x	x
Cc1ccc(Cn2c(=O)sc3ccccc3c2=O)cc1	3.2	4.3	0.6	-2.5	-0.8	3.5
